# Experimental data published in PubChem BioAssay AID485364 (National Center for Advancing Translational Sciences (NCATS), 2010).
# Hit rate of the full screen: of about 360,000 compounds, about 11,000 (3.1%) were called active. About 4% were inconclusive and are not listed. Calls follow the shape of the dose curve; as a rule, active = well fitted inhibition curve with a large enough effect; inconclusive = small, poorly fitted or top-dose-only effect; inactive = no such curve, though single readings can be large or run the other way. Only a selection was taken, and actives are over-represented in it overall.
# Biological target: Schistosoma mansoni thioredoxin glutathione reductase (TGR) (UniProt Q962Y6)
# Assay: qHTS Assay for the Inhibitors of Schistosoma Mansoni Peroxiredoxins; also: nearly all actives have a fitted effect of over 60% in size
# Settings: purified TGR, DTNB reduction, TNB absorbance 405 nm; series mostly up to 114 µM; activity change, negative = inhibition: at the top concentration
# Outline: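 Kinetic colorimetric format: TGR-catalysed, NADPH-driven DTNB reduction monitored via TNB absorbance. Enzyme dispensed at 20 nM; compound exposure 15 min at room temperature before reaction start.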
# % is scaled to controls: 0 for no effect and ±100 for the full control effect; potency is read from the fitted curve at half-maximal effect.
SMILES,"activity change, negative = inhibition",Potency
Cc1ccc(-c2nnc(SCC(=O)NCc3ccccc3)nc2-c2ccc(C)cc2)cc1,0.946% (inactive),–
COc1cccc(C(C(=O)NC2CCCC2)N(C(=O)c2ccco2)c2cccc(C(C)=O)c2)c1OC (centres undefined),-21.3% (inactive),–
N#Cc1cccc(CN2CCC(=O)N(CCO)CC2)c1,0.227% (inactive),–
CC1(C)N=C(SCc2ccccc2Cl)c2ccccc2N1,-1.4% (inactive),–
O=C(NC(=S)Nc1ccc(Cl)c(C(=O)O)c1)c1cncc(Br)c1,–,12.6 µM (active)
O=C(O)c1ccc(Nc2nc(-c3ccccc3)c3cc(Br)ccc3n2)cc1,1.15% (inactive),–
Cc1nn(C)c2c1c(C(F)(F)F)cc(=O)n2C(C)C(=O)NCc1ccc(Cl)cc1 (centres undefined),-2.62% (inactive),–
Cc1cccc(CSc2nc3ccncc3n2CC(=O)N(C)C2CCCCC2)c1,-3.37% (inactive),–
COc1ccc(-c2csc(NC3OC(=O)c4ccccc43)n2)cc1 (centres undefined),–,5.62 µM (active)
CC(C)Cn1c(CCC(=O)O)ccc1-c1cccs1,–,22.4 µM (active)
CN(C)CCCN(C(=O)c1ccc(S(=O)(=O)N2CCCc3ccccc32)cc1)c1nc2ccc(F)cc2s1,-19.5% (inactive),–
C[C@@]12C(=O)N(c3cccc(Br)c3)C(=O)N1[C@H](c1ccc(Cl)cc1)[C@@H]1C(=O)N(C3CCCCC3)C(=O)[C@@H]12,-24.8% (inactive),–
CCCNC(=O)C1CCC(Cn2c(=O)c3sccc3n(Cc3ccccc3F)c2=O)CC1 (centres undefined),-0.604% (inactive),–
COc1cc(OC)cc(-c2nc3nc(C)c(CCC(=O)Nc4ccccc4)c(C)n3n2)c1,-3.65% (inactive),–
COc1ccc(NS(=O)(=O)c2ccc3oc(SCC(N)=O)nc3c2)cc1,-0.717% (inactive),–
Cc1cccc(NC(=O)c2ccc([N+](=O)[O-])o2)c1,–,31.6 µM (active)
O=C(CCS(=O)(=O)c1ccccc1Cl)Nc1ccc(S(=O)(=O)Nc2ncccn2)cc1,–,14.1 µM (active)
O=C(/C=C/c1ccco1)Nc1cccc(-c2nc3ccccc3[nH]2)c1,–,14.1 µM (active)
CCCOc1ccc(C(=O)Nc2ccc3oc(-c4cccc(Cl)c4Cl)nc3c2)cc1,-6.36% (inactive),–
Cc1ccc(-c2nn(-c3ccccc3)cc2CN(Cc2ccccc2)C(=O)CCC(=O)O)o1,–,7.94 µM (active)
CCOc1cccc(CNC(=O)c2ccc(N3CCCC3)c(NC(=O)Nc3ccccc3CC)c2)c1,-5.43% (inactive),–
COc1ccccc1-c1nnc(SCC(N)=O)o1,-4.37% (inactive),–

SMILES,"activity change, negative = inhibition",Potency
COc1ccc(CCNc2ncnc3c2cnn3-c2ccc(C)cc2)cc1,-0.478% (inactive),–
Cc1c(NC(=S)Nc2ccccc2)c(=O)n(-c2ccccc2)n1C,-28.2% (inactive),–
CC1CCN(C(=O)Cn2c(=O)n(-c3ccc(Cl)cc3)c(=O)c3c4c(sc32)CCC4)CC1,-2.87% (inactive),–
COc1ccc(OC)c(NC(=O)/C=C/c2ccc(C)o2)c1,–,50.1 µM (active)
c1ccc(C2=Nc3cccc4cccc(c34)N2)cc1,–,35.5 µM (active)
CCN1CCN(c2ncc3c(n2)CC(c2ccccc2O)CC3=O)CC1 (centres undefined),3.56% (inactive),–
O=C(O)c1ccc(CSc2nc3cccnc3n2Cc2cccc(F)c2)cc1,9.94% (inactive),–
CS(=O)(=O)Nc1cccc(C2=NN(S(=O)(=O)c3ccccc3)C(c3cccs3)C2)c1 (centres undefined),4.09% (inactive),–
CCc1ccc(NC(=O)c2cnc3c(-c4ccccc4)c(C)nn3c2C)cc1,-0.0334% (inactive),–
COc1cc(C(=O)Nc2ccc(-n3c(C)nc4ccccc4c3=O)cc2)cc(OC)c1OC,-1.35% (inactive),–
COC(=O)c1ccc(NC(=O)c2cccc3c2C(=O)N(C2CCCCC2)C3)cc1,1.52% (inactive),–
COC(=O)c1cccc(Cn2nnc3sc4c(c3c2=O)CCC(C(C)(C)C)C4)c1 (centres undefined),7.56% (inactive),–
Cc1ccc(S(=O)(=O)n2cnc3ccccc32)c(C)c1,-18.3% (inactive),–
CN(C)CCOC(=O)C(c1ccccc1)C1(O)CCCC1 (centres undefined),8.38% (inactive),–
Cc1c(Cl)cccc1NC(=O)NCCCN1CCCC1=O,0.302% (inactive),–
CN(C)[C@@H]1C(=O)C(C(N)=O)=C(O)[C@@]2(O)C(=O)C3=C(O)c4c(O)ccc(Cl)c4[C@@H](O)[C@H]3C[C@@H]12,–,39.8 µM (active)
COc1ccc([N+](=O)[O-])cc1NC(=O)COC(=O)/C=C/c1ccco1,-20.8% (inactive),–
Cc1cccc(N(C)C(=O)CS(=O)(=O)c2cccc3nsnc23)c1,5.42% (inactive),–
CCCCN(C)CCCNC(=O)CN1N=C(c2ccc(OC)cc2)CCC1=O,–,inactive
Cc1ccc2c(=O)c(C(=O)c3ccc(Cl)cc3)cn(CC(=O)NC3CCCCC3)c2n1,4.61% (inactive),–
O=C(Nc1cccc([N+](=O)[O-])c1)N1CCc2ccccc2C1,-15.1% (inactive),–
CCCN(CCC)C(=O)Cn1c(=O)n(-c2ccc(Cl)cc2)c(=O)c2c3c(sc21)CCCCC3,6.95% (inactive),–

SMILES,"activity change, negative = inhibition",Potency
CC1(C)CC(=O)C(C=NCCN2CCN(C(=S)Nc3cccc(Cl)c3)CC2)=C(O)C1,-9.3% (inactive),–
C/C(CC1CC(C)(C)OC1=O)=N/Nc1nc(-c2ccccc2)cs1 (centres undefined),-10.8% (inactive),–
CCOc1ccc(NC(=O)CCC(=O)N2CC(C)Oc3ccc(C)cc32)cc1 (centres undefined),-1.11% (inactive),–
COc1cccc(NC(=O)COC(=O)CCOc2ccccc2OC)c1,-7.41% (inactive),–
CCc1ccc(C(=O)CC2(O)C(=O)N(CCc3ccccc3)c3ccc(Br)cc32)cc1 (centres undefined),6.62% (inactive),–
O=C(CSc1nnc(-c2c[nH]c3ccccc23)o1)c1ccccc1,-1.66% (inactive),–
CC1CCCN(c2csc3ccc(F)cc3c2=O)C1 (centres undefined),-10.8% (inactive),–
COc1cccc2sc(N(CCCN(C)C)C(=O)CCS(=O)(=O)c3ccccc3)nc12,–,2 µM (active)
CCOC(=O)c1c(S(=O)(=O)N2CCCC(C(=O)NCc3ccc(F)cc3)C2)c(C)n(CC)c1C (centres undefined),2.19% (inactive),–
Cc1oc(-c2ccccc2)nc1Cn1c(SCc2cccc(C(F)(F)F)c2)nc2cccnc21,9.82% (inactive),–
CCOC(=O)C1CCCN(C(=O)c2cncc(Br)c2)C1 (centres undefined),-2.66% (inactive),–
COc1ccc(N2CCN(S(=O)(=O)c3ccc(-c4coc(C)n4)cc3)CC2)cc1,-15.6% (inactive),–
CSc1nn(Cc2cccc(C)c2)c(N)c1S(=O)(=O)c1ccccc1,12.3% (inactive),–
COc1ccc2oc(-c3cccc(NC(=O)CSc4ccc(Cl)cc4)c3)nc2c1,3.2% (inactive),–
O=C(NNC(=O)c1ccco1)Nc1ccccc1,4.12% (inactive),–
COc1cc(/C=N/NC(=S)Nc2cccnc2)cc(OC)c1O,-21.6% (inactive),–
CCOc1ccc(NC(=O)c2cc(S(=O)(=O)N3CCCC3)c[nH]2)cc1,1.37% (inactive),–
O=C(OCC#CCSc1nnc(-c2ccncc2)o1)c1sc2ccccc2c1Cl,-26.9% (inactive),–
CCc1cc2c(-c3ccccc3)cc(=O)oc2c2c1OCN(Cc1ccc(C)cc1)C2,-3.03% (inactive),–
CCOc1ccc(OCC)c(NC(=O)c2c(C)nn(-c3ccccc3)c2-n2cccc2)c1,-1.29% (inactive),–
